The target of this assay is Genome polyprotein (Poliovirus type 1 (strain Mahoney)) (UniProt P03300). In words: inhibitors of poliovirus polymerase RNA elongation – biochemical, fluorescence polarization, total intensity, primary screen (AID 588519). On z-score: compound at 16.7 µg/mL. The conditions noted are these: stronger effect = lower value; for % elongation: compound at 16.7 µg/mL; for z-score: measured here: FP z-score. On the technique in general: In fluorescence polarisation assays a small probe gives low polarisation when free and higher when bound to something large.

[1] abbreviates: measured here: total intensity read-out.

Out of some 150,000 compounds screened, about 1,000 (0.67%) were called active. No stated cut-off is given here; in the data, active means % elongation below about 90%; inactive means the rest, inconclusive results apart. This excerpt belongs to a sample that is enriched for actives.

Sequence of Genome polyprotein (Poliovirus type 1 (strain Mahoney)) (P03300 1749-2209 limits assumed): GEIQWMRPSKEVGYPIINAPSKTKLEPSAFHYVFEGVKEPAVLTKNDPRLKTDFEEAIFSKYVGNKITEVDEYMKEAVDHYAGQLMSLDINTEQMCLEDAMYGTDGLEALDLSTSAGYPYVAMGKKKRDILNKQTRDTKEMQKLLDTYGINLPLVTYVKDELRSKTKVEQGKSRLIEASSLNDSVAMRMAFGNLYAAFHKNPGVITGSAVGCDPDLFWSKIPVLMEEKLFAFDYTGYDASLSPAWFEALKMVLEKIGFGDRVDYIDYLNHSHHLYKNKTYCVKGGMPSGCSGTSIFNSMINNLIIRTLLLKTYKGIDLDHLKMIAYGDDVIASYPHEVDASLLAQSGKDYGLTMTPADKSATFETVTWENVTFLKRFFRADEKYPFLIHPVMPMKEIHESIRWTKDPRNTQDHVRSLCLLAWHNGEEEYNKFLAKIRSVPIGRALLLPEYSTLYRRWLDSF

For the compound `Nc1[nH]c(=S)sc1C(=O)Nc1nccs1`, the % elongation was 70% (active) and the z-score was -3.3. In addition, under setting [1], the % elongation came to 75%.
The like results for `CC(c1ccccc1)n1c(N)c(C#N)c2nc3ccccc3nc21` (stereo unspecified) were, in that order, 97% (inactive), -1.4 and 106%.
In the same order, the values of `NC[C@@H]1O[C@H](O[C@@H]2[C@@H](CO)OC(O[C@@H]3[C@@H](O)[C@H](N)C[C@H](N)[C@H]3OC3O[C@H](CN)[C@@H](O)[C@H](O)[C@H]3N)[C@@H]2O)[C@H](N)[C@@H](O)[C@@H]1O` (stereo partly specified) are 87% (active), -1.4 and 78%.
Take `O=C(Sc1ccc(Oc2ccc(SC(=O)c3ccco3)cc2)cc1)c1ccco1`: the % elongation was 44% (active) and the z-score is -11.5. Moreover, the % elongation under setting [1] was 51%.
As to `CCC(=O)c1cn(CC(=O)N2CCCC2)c2ccccc12`, the % elongation is 107% (inactive) and the z-score was 0.5. Besides, the % elongation under setting [1] is 109%.
`CCOCCCNC(=O)c1c(NC(=O)Cc2coc3c(C)c(C)ccc23)sc2c1CCC2`: the % elongation is 116% (inactive) and the z-score is 0.1. Also, under setting [1], the % elongation was determined as 117%.
In the case of `CCN(Cc1ccccc1)C(=O)c1cccc(N2C(=O)CCC2=O)c1`, the % elongation was 101% (inactive) and the z-score is -0.5. Further, under setting [1], the % elongation worked out at 103%.
Turning to `O=C(O)CCCN1C(=O)/C(=C2\SC(=S)N(CCCC(=O)O)C2=O)SC1=S`, the % elongation was 88% (active) and the z-score is -4.7. For the same compound, the % elongation under setting [1] is 86%.
Take `Cc1ccc2nc(-c3ccccn3)cc(C(=O)O)c2c1`: the % elongation was 103% (inactive) and the z-score was found to be 0.8. In addition, the % elongation under setting [1] turned out to be 100%.
Take `O=C(O)CSc1ccc(S(=O)(=O)N2CCCC2)cn1`: the % elongation was 105% (inactive) and the z-score was 0.2. In addition, the % elongation under setting [1] was determined as 99%.
Regarding `Cc1ccc(OCCn2cc(C(=O)c3ccccc3)c3ccccc32)cc1`, the % elongation is 100% (inactive) and the z-score is -0.4. Moreover, the % elongation under setting [1] came to 96%.
Turning to `CSc1nc(=O)n(Cc2ccccn2)c2c1CCC2`, the % elongation is 101% (inactive) and the z-score stood at 0.1. Further, the % elongation under setting [1] was determined as 104%.
As to `CCOC(=O)c1c(NC(=O)COc2cc(C)ccc2C(C)C)sc(C)c1C`, the % elongation was 89% (active) and the z-score is -2.6. In addition, the % elongation under setting [1] was 88%.
Turning to `Cc1ccc(Cn2nc(C)c(/C=C/C(=O)OCc3nc4ccccc4c(=O)n3CC#N)c2C)cc1`, the % elongation is 108% (inactive) and the z-score is 0.9. For the same compound, the % elongation under setting [1] amounted to 119%.
`CCSc1nnc(NC(=O)c2ccc(C)c(S(=O)(=O)N(CC)CC)c2)s1`: the % elongation was 100% (inactive) and the z-score is -0.5. Moreover, under setting [1], the % elongation worked out at 98%.
In the case of `O=C(NCc1ccco1)c1cc(Cl)cc(Cl)c1`, the % elongation was 99% (inactive) and the z-score is -0.7. For the same compound, the % elongation under setting [1] worked out at 104%.
Consider `CSc1ccc(/C=N/NC(N)=S)cc1`, for which the % elongation is 98% (inactive) and the z-score is -0.7. Also, under setting [1], the % elongation was determined as 63%.
With `CC(=O)OC[C@H]1O[C@@H](NC(=S)NN)[C@H](OC(C)=O)[C@@H](OC(C)=O)[C@@H]1OC(C)=O`, the % elongation was 103% (inactive) and the z-score was 0.3. Besides, under setting [1], the % elongation came to 96%.
As to `C=C(C)CNC(=S)NN`, the % elongation was 83% (active) and the z-score was -1.3. Moreover, the % elongation under setting [1] worked out at 86%.
With `Cc1cc(SCc2ccccc2)nc2ccccc12`, the % elongation is 103% (inactive) and the z-score was 0.4. Besides, the % elongation under setting [1] stood at 102%.
As to `CCn1c2ccccc2c2cc(P(=S)(OC)OC)ccc21`, the % elongation is 81% (active) and the z-score is -2.3. Under setting [1], the % elongation was 86%.
Regarding `COc1ccc(C/C(C#N)=C/N2CCN(c3ccccc3F)CC2)cc1`, the % elongation was 102% (inactive) and the z-score turned out to be 0.1. In addition, the % elongation under setting [1] came out at 107%.
The like results for `COC1CC(O[C@@H]2[C@H](C)[C@H](OC3OC(C)CC(N(C)C)C3OC(C)=O)[C@H](C)CC3(CO3)C(=O)[C@@H](C)C(OC(C)=O)[C@H](C)[C@H](C)OC(=O)[C@@H]2C)OC(C)C1OC(C)=O` (stereo partly specified) were, in that order, 100% (inactive), 0.2 and 103%.
Regarding `CC(C)(C)NC(=O)C1CCN(S(=O)(=O)c2ccccc2)CC1`, the % elongation is 101% (inactive) and the z-score was 0.1. For the same compound, under setting [1], the % elongation worked out at 103%.
As for `Cc1nc2ccccc2nc1OCC(=O)N(C1CCCCC1)C1CCCCC1`, the % elongation was 99% (inactive) and the z-score was found to be -0.3. Moreover, the % elongation under setting [1] was determined as 97%.
As for `COc1ccc(S(=O)(=O)NCCSc2nnnn2-c2ccccc2)cc1`, the % elongation is 75% (active) and the z-score was -7.9. The % elongation under setting [1] turned out to be 73%.
For the compound `CCNC(=O)N1c2ccccc2Sc2ccccc21`, the % elongation is 101% (inactive) and the z-score came to 0.2. Also, the % elongation under setting [1] was found to be 103%.
The like results for `CCC(Cc1ccccc1)NC(=O)c1ccco1` (stereo unspecified) were, in that order, 99% (inactive), -0.3 and 100%.
For the compound `COC(=O)CSc1nnc2c(n1)[nH]c1ccccc12`, the % elongation is 102% (inactive) and the z-score is 0.2. Moreover, the % elongation under setting [1] was 108%.
`Cc1ccccc1CN1CCN(CC(=O)NCc2cccs2)C1=O`: the % elongation was 98% (inactive) and the z-score was -0.7. In addition, the % elongation under setting [1] stood at 103%.
As to `CC(C)OC(=O)Nc1ccccc1`, the % elongation is 106% (inactive) and the z-score turned out to be 0.8. Under setting [1], the % elongation was found to be 110%.
The like results for `COc1cc(NC(=O)CN2CCN(S(=O)(=O)c3ccc(Br)cc3)CC2)cc(OC)c1` were, in that order, 114% (inactive), 1.5 and 102%.
On to `CS(=O)(=O)Nc1ccc2c(c1)COC2=O`, for which the % elongation is 102% (inactive) and the z-score turned out to be 0. In addition, the % elongation under setting [1] came out at 102%.
For `CCc1nc(NCc2ccccc2)c(C#N)c2c1COC(C)(C)C2`, the % elongation was 107% (inactive) and the z-score was 0.4. Under setting [1], the % elongation came out at 112%.
For the compound `Cc1noc(C)c1CSc1nnc(-c2ccccc2Br)n1Cc1ccccc1`, the % elongation was 96% (inactive) and the z-score was found to be -0.6. Further, under setting [1], the % elongation stood at 102%.
Consider `Cc1ccc2[nH]c(=O)c(CNCCCN(C)C)cc2c1`, for which the % elongation was 100% (inactive) and the z-score was -0.2. The % elongation under setting [1] was 102%.
Consider `Nc1nnc(-c2ccc(Cn3c(-c4cncs4)nc4ccccc43)cc2)s1`, for which the % elongation was 63% (active) and the z-score is -5.6. Also, the % elongation under setting [1] was determined as 75%.
On to `CNC(=O)c1sc(NCc2ccccc2OC)nc1C`, for which the % elongation was 80% (active) and the z-score was -3.1. For the same compound, under setting [1], the % elongation amounted to 89%.
`CN(C)/C=C1/C(=O)Nc2ccccc21`: the % elongation is 98% (inactive) and the z-score is -0.1. Also, the % elongation under setting [1] came out at 103%.
The like results for `CC(C)c1ccc(C2CC(=O)N3CN(C4CCCCC4)CSC3=C2C#N)cc1` (stereo unspecified) were, in that order, 81% (active), -3.5 and 82%.
In the same order, the values of `Cc1cc(C(=O)COC(=O)c2ccc(S(=O)(=O)NCc3ccco3)cc2)c(C)n1C` are 101% (inactive), -0.2 and 100%.
The like results for `Cc1ccc2nc(C)cc(Nc3ccccc3)c2c1` were, in that order, 101% (inactive), -0.1 and 105%.
With `Cc1ccc(NC(=O)COc2ccccc2O)cc1C`, the % elongation was 103% (inactive) and the z-score came to 0.1. Moreover, the % elongation under setting [1] amounted to 104%.
Take `Cc1ccc(NC(=O)C2C3C=CC4(O3)C2C(=O)N(CCCN2CCOCC2)C4C(=O)NC2CCCC(C)C2C)cc1Cl` (stereo unspecified): the % elongation was 101% (inactive) and the z-score stood at 0.1. Under setting [1], the % elongation came out at 103%.
Consider `Cc1ccc(O)c(NC(=O)c2cccs2)c1`, for which the % elongation is 99% (inactive) and the z-score was -0.7. The % elongation under setting [1] was determined as 108%.
For `CCOC(=O)C1(C(=O)OCC)CCN(S(=O)(=O)c2ccc(C)cc2)c2ccccc2C1=O`, the % elongation was 107% (inactive) and the z-score was 0.2. Moreover, under setting [1], the % elongation amounted to 102%.
In the same order, the values of `CCSc1nnc(NC(=O)/C=C/c2ccc3c(c2)OCCO3)s1` are 85% (active), -3.6 and 91%.

For the origin of these results see PubChem BioAssay AID588519 (ICCB-Longwood Screening Facility, Harvard Medical School, 2011).
